# Source: PubChem BioAssay
# An excerpt weighted towards active compounds, which were near 2.5% of everything screened.
# CHT allo act = CHT positive allosteric modulators, primary screen, cell-based, membrane potential dye, choline EC20; High affinity choline transporter 1 (Homo sapiens), Q9GZV3; CHT-expressing cells; stronger effect = higher value; LV-AA mutant CHT in HEK293 cells; B-score at 10 µM; actives 0.49% (n = 310,000); AID 488977, 2010;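 active = initial fluorescence not abnormally high and integrated response B-score, plate-corrected, over 3 SD above library mean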
# PKA-R1A activ = activators of PKA-R1A holoenzyme, primary screen, biochemical, fluorescence polarization, Cy5-IP20, bovine R1A, mouse PKAc; cAMP-dependent protein kinase type I-alpha regulatory subunit (Bos taurus) + …; activation, % at 11.4 µM; PKA-R1A dissociation; scaled: DMSO 0%, 113 µM cGMP 100%; actives 0.083% (n = 340,000);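 active = percent activation above the mean of all tested compounds plus 3 SD, cut at about 19% in these data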;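 also: higher means more PKAc released from R1A so a rise in polarization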
# TMEM16A act = TMEM16A chloride channel activators or potentiators, primary screen, cell-based, HTS; Anoctamin-1 (Mus musculus), Q8BHY3; HEK293 TMEM16A/YFP-H148Q/I152L, iodide quench fluorescence; stronger effect = lower value; B-score at 10 µM; actives 0.3% (n = 340,000); AID 623877, 2012;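 active = fluorescence-ratio B-score plate-corrected deviation score at least 3 library SD below zero, with starting fluorescence score within 5 deviations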;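 also: channel opened by trigger with iodide after compound preincubation; score built on the fluorescence ratio of max minus min over baseline; more negative score means more quench and so TMEM16A activation or potentiation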
# CHT block = inhibitors of human choline transporter CHT. actives 0.86% (n = 310,000). CHT-expressing cells, membrane potential dye, choline response; stronger effect = lower value. B-score at 10 µM. High affinity choline transporter 1 (Homo sapiens), Q9GZV3;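 active = B-score over 3 SD under the library average, and starting fluorescence ratio not unusually high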;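 also: choline stimulus applied at its EC90 after an EC20 pre-addition; B-score computed on integrated fluorescence ratio after choline addition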
# TMEM16A inh = TMEM16A chloride channel inhibitors, primary screen, cell-based, HTS; actives 1.2% (n = 310,000); AID 588511, 2011; normalized B-score (activity score, 25-100; higher = stronger inhibition) at 10 µM; Anoctamin-1 (Mus musculus), Q8BHY3; HEK293 TMEM16A/YFP iodide influx fluorescence, ionomycin;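 active = ratio plate-corrected score three or more library SD toward inhibition, starting fluorescence score within five deviations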;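 also: score derived from kinetic fluorescence span divided by baseline fluorescence per well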
# PKA-R2B act = activators of PKA-R2B holoenzyme, primary screen, biochemical, fluorescence polarization, Cy5-IP20, human; cAMP-dependent protein kinase catalytic subunit beta (Homo sapiens) + cAMP-dependent …; PKA-R2B holoenzyme dissociation; R2B truncated from residue 108, S112A mutant; 0% DMSO only, 100% 113 µM cGMP; activation, % at 11.4 µM; actives 0.079% (n = 340,000); AID 504700, 2011;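 active = activation above a cutoff set at the mean over all compounds plus 3 SD, cut at about 18% in these data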;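 also: higher means more holoenzyme dissociation and a rise in polarization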
# Hits are given with their value; i = inactive; nt = no result shown.
SMILES,CHT allo act,PKA-R1A activ,TMEM16A act,CHT block,TMEM16A inh,PKA-R2B act
CCCCCCCCCS(=O)(=O)N/N=C/c1cccc([N+](=O)[O-])c1,i,i,i,i,100,i
C#CCOCCOCCOCCNc1nc(N2CCN(C(=O)CCCCCCCCCCNC(=O)Cn3cc(CCCCCN)nn3)CC2)nc(N2CCN(C(=O)CCCCCCCCCCNC(=O)[C@H]([C@@H](C)CC)n3cc(CCCCN=C(N)N)nn3)CC2)n1,i,i,-21,i,i,21
COc1ccccc1NC1=C(NC(C)=O)C(=O)c2ccccc2C1=O,nt,i,i,nt,nt,i
CCC(CO)Oc1cc(NC(=O)c2cccc(Cl)c2)c2ncn(C(C)C)c2c1 (centres undefined),nt,i,i,nt,nt,i
Cc1cccc(NC(=O)c2ccc(Cl)c(S(=O)(=O)N3CCc4ccccc43)c2)n1,nt,i,i,nt,nt,i
COc1ccccc1Oc1ccc2c(c1)C(=O)N(c1ccc(C)cc1)C2=O,i,i,-6.1,i,i,i
CC(NC(=O)c1cccc(Cl)c1)C1CC2CCC1C2 (centres undefined),i,i,i,i,i,i
CC1CC(C)(C)N(C(=O)CSc2ccc(-c3ccc(F)cc3)nn2)c2ccccc21 (centres undefined),i,i,i,i,100,i
CNC(=O)Cn1nc(-c2ccc(C)cc2)c2ccccc2c1=O,i,i,i,i,i,i
CCCCNC(=O)c1ccc(NC(=O)CC2SC(N3CCCC3)=NC2=O)cc1 (centres undefined),nt,i,-26,nt,nt,i
CC(C)(C)c1nc(-c2ccccc2)nc2c1OCCC2,i,i,i,i,i,i
COc1cc(C(=O)O/N=C2/C=C(C)C(=O)C=C2C)cc(OC)c1OC,i,i,i,i,i,i
COc1cccc(NC(=O)Nc2nnc(CC(=O)NCc3ccccc3)s2)c1,i,i,-4.89,i,i,i
Cc1[nH]n(C(N)=S)c(=O)c1N=Nc1cccc([N+](=O)[O-])c1C,i,i,i,i,25,i
CCc1cc(C(=O)Nc2ccc(OC)nc2)sc1C,i,i,-5.1,i,i,i
CC(C)CN(C(=O)COC(=O)/C=C/c1ccc(Cl)c(Cl)c1)c1c(N)n(Cc2ccccc2)c(=O)[nH]c1=O,nt,i,i,nt,nt,i
COCCCNC(=O)c1cc(-c2cccnc2)nc2ccc(S(=O)(=O)N3CCCCCC3)cc12,i,i,i,i,i,i
O=[N+]([O-])c1c(Nc2ccc(O)cc2)cc(Cl)c2nonc12,i,i,-8.3,i,100,i
C=CCc1cc(C(=O)N2CCCCC2)ccc1O,i,i,i,i,i,i
CCCCOc1ccc(S(=O)(=O)n2c(C)nc3ccccc32)cc1,i,i,i,i,25,i
COc1cccc(CNC(=O)CSCc2cnn(-c3ccccc3)c2-n2cccc2)c1OC,i,i,i,i,100,i
CCOc1ccc(NS(=O)(=O)c2ccc(C(=O)N(C)CC(=O)Nc3ccccc3Br)cc2)cc1,nt,i,i,nt,nt,i
COc1cc(/C=C/C(=O)OCC(=O)N(CC(C)C)c2c(N)n(Cc3ccccc3)c(=O)[nH]c2=O)ccc1O,nt,i,-21.8,nt,nt,i
CC(C)CCn1nnnc1C(C(C)C)N1CCC(C(N)=O)CC1 (centres undefined),i,i,i,i,100,i
CC(=O)OCC(=O)[C@H]1CC[C@H]2[C@@H]3CCC4=CC(=O)CC[C@]4(C)[C@H]3CC[C@]12C,i,i,-5.8,i,i,i
C#CCOCCOCCOCCNc1nc(N2CCN(C(=O)CCCCCCCCCCNC(=O)Cn3cc(C[C@@H](C)O)nn3)CC2)nc(N2CCN(C(=O)CCCCCCCCCCNC(=O)[C@H](CCCN=C(N)N)n3cc(C[C@@H](C)CC)nn3)CC2)n1,i,i,-26,i,i,i
COc1cccc(-n2c(Cc3cc(=O)[nH]c(=O)[nH]3)nnc2SCC(=O)N2CCCCCC2)c1,i,i,i,i,i,i
O=C(NCCCNc1ccc(C(F)(F)F)cc1[N+](=O)[O-])c1ccc(Cl)cc1,i,i,i,i,100,i
